Bioassay records as filed in PubChem.
In the library only some 2.8% were active in any assay of this set; here they are far more common.
Myc binder = c-Myc (human) binding | calls only | small molecule microarray, His-c-Myc binding, anti-His fluorescence | hit rate 1.5% among 17,000 | P01106;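 active means spot fluorescence over background with P-value below 7% in all four replicate spots, showing protein binding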
NFkB binder = binders of human NF-kappa-B p105. P19838. Small molecule microarray, anti-His fluorescence binding. calls only. hit rate 1.3% among 17,000. AID 624139;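 active means spot fluorescence over background significantly raised, with a chance value under 7% in all four replicate spots of the compound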;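 further: probe protein is his-tagged human p50 processed subunit at 1 µg/ml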
Target sequence (P19838 1-433 limits assumed): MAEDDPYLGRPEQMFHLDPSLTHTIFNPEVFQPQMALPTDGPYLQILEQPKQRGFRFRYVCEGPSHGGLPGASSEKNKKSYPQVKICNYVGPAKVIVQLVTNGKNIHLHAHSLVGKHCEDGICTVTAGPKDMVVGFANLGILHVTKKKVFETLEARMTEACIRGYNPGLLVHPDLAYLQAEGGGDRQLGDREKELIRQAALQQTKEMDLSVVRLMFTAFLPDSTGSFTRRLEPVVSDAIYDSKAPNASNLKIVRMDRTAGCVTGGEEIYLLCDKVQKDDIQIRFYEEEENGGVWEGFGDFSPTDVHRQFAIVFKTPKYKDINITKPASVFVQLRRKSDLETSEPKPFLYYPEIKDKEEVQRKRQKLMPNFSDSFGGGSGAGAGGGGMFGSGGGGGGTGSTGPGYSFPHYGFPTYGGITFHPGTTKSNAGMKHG
mut p53 SMM = binders of human mutant p53; small molecule microarray binding, anti-GST fluorescence; hit rate 0.4% among 17,000; AID 624136; calls only;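 active means compounds whose four printed spots each glow above background more than chance allows, each with a p-value under 7%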
STAT3 SMM = binders of human STAT3. hit rate 0.2% among 17,000. Small molecule microarray, His-STAT3 binding, anti-His fluorescence. P40763. calls only;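 active means compounds whose four printed spots each show fluorescence over background unusually high for their array block, chance value under 7%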
p53 PUMA act = mutant p53 pathway reactivation; activation, % at 9.98 µM; hit rate 1.5% among 28,000; SW480 PUMA-promoter luciferase; in the data active means activation above about 52%; inconclusive means no clear call, values can overlap the other calls
Numbers stand for hits; - = inactive; ? = inconclusive; . = not tested or not shown; + = active, no number.

SMILES	Myc binder	NFkB binder	mut p53 SMM	STAT3 SMM	p53 PUMA act
Cc1cc(C)nc(Nc2n[nH]c(-c3cccnc3)n2)n1	.	.	.	.	74
Cc1cc(C)n(CC(O)Cn2ccc3ccccc32)n1 (stereo not given)	+	+	-	-	-
COc1ccc(C(=O)C(C)Oc2cccc(NC(=O)c3ccccc3[N+](=O)[O-])c2)cc1 (stereo not given)	.	.	.	.	-
COC(=O)c1c(-c2ccc(Br)cc2)csc1NC(=O)C1CCCCC1C(=O)O (stereo not given)	.	.	.	.	-
COc1ccc(OCC(=O)Nc2ccc(OC)cc2[N+](=O)[O-])cc1	-	-	-	-	98.0
CC(=O)c1ccc(NC(=O)CSc2nc(-c3ccccc3)c(C#N)c(=O)[nH]2)cc1	.	.	.	.	59
COc1cc(CO)ccc1OCC(=O)Nc1ccc(C)cc1	.	.	.	.	-
CC#CCOC(=O)C1=CCCN(C)C1	+	+	-	+	-
OC(COc1ccccc1Cl)Cn1nnc2ccccc21 (stereo not given)	-	-	-	-	66
Cc1ccccc1NC(=O)CSc1nc(N)c(C#N)cc1C#N	-	-	-	-	-
Cc1ccc(NC(=O)COc2ccc(Cl)cc2C)c([N+](=O)[O-])c1	.	.	.	.	64
CC(=O)c1cccc(NC(=O)CNS(=O)(=O)c2ccc(Br)cc2)c1	.	.	.	.	-
O=C(COc1cccc(C(F)(F)F)c1)NCc1ccco1	.	.	.	.	-
COC(=O)c1ccc(COc2ccc3c(c2)oc(=O)c2cc(OC)ccc23)o1	.	.	.	.	-
Cc1cccc(OCC(=O)Nc2ccccc2CO)c1C	.	.	.	.	69
Cc1ccc(C)c(OCC(=O)Nc2cccc(-c3nc4ccccc4o3)c2)c1	.	.	.	.	-
Cc1ccc(-c2cc(C(=O)NCc3ccco3)no2)cc1	.	.	.	.	73
COc1ccc(OCC(O)Cn2cnc3ccccc32)cc1 (stereo not given)	.	.	.	.	-
CCCc1ccc(-c2cc(C(=O)NCc3cnn(C)c3)c3ccccc3n2)cc1	.	.	.	.	106
Cc1ccc2c(CC(=O)Nc3cccc([N+](=O)[O-])c3)coc2c1C	.	.	.	.	69
CC(=O)Nc1ccccc1C(=O)OCc1cccc(C(=O)c2ccccc2)c1	-	-	-	-	94.2
O=C(c1cnc2ccccn12)C(F)(F)SCc1c(Cl)cccc1Cl	.	.	.	.	-
COc1ccccc1OCC(=O)Nc1cccc(-c2nnc(-c3ccco3)o2)c1	.	.	.	.	62
CCN(CC(=O)Nc1ccccc1C(F)(F)F)S(=O)(=O)c1ccc(Cl)cc1	.	.	.	.	-
Cc1ccc(S(=O)(=O)Nc2ccc3c(c2)C(=O)N([C@@H](C)CO)C[C@H](C)[C@@H](CN(C)C(=O)CCC(F)(F)F)OCCCC[C@H](C)O3)cc1	-	+	-	-	.
SMILES	Myc binder	NFkB binder	mut p53 SMM	STAT3 SMM	p53 PUMA act
COc1ccc(CC(=O)Nc2cccc(-c3nnc(-c4ccc(C)cc4)o3)c2)cc1OC	-	-	-	-	-
N#Cc1ccc(Oc2ccc(C(=O)OCc3cccc(C(=O)c4ccccc4)c3)cc2)cc1C#N	.	.	.	.	-
O=C(Nc1ccc(NS(=O)(=O)c2cccc(C(=O)Nc3ccc(Br)cc3)c2)cc1)c1ccccc1	.	.	.	.	-
Cc1cc(C)nc(SCC(=O)Nc2ccc(C(=O)O)cc2)n1	-	-	-	-	-
Cc1ccc2nc(Nc3nc(CSc4nnc(C)s4)cc(=O)[nH]3)nc(C)c2c1	.	.	.	.	54
CN1N=C(c2coc3ccccc23)CC1(O)C(F)(F)F (stereo not given)	.	.	.	.	73
COC(=O)c1c(NC(=S)Nc2cccc(S(=O)(=O)N3CCOCC3)c2)sc2c1CCC2	-	-	-	-	-
COc1cc2oc(-c3ccccc3)cc(=O)c2c(OC)c1OC	-	-	-	-	-
O=C(O)c1ccccc1Nc1nc(N2CCOCC2)nc(N2CCOCC2)n1	-	-	-	-	56
Cn1cc(CNC(=O)c2cc(-c3ccc(Br)cc3)nc3ccccc23)cn1	-	-	-	-	-
COC(=O)c1cccc2nc3c(C(C)O)cccc3nc12 (stereo not given)	+	-	-	-	-
O=C(O)CCN1C(=O)c2cccc3c([N+](=O)[O-])ccc(c23)C1=O	+	-	-	-	-
COc1c(-c2ccc(O)cc2)oc2cc(O)cc(O)c2c1=O	-	-	-	-	-
OC(COc1ccccc1Cl)Cn1cnc2ccccc21 (stereo not given)	.	.	.	.	111
Cc1c(C(=O)Nc2nnc(SC/C=C/c3ccccc3)s2)oc2ccccc12	.	.	.	.	54
O=C(NCc1ccccn1)C(=O)Nc1ccc(Cl)c(Cl)c1	.	.	.	.	58
CNC(=O)CN(c1cccc(Cl)c1Cl)S(=O)(=O)c1ccccc1	.	.	.	.	-
